# Results reported in PubChem BioAssay (NCATS).
# Several values for one entry are separate records, joined by “and”; a condition that tells them apart may be missing. Equal values may be shown once. Records with an inconclusive call do not appear. Activity calls are given as the source filed them. Calls come from the whole dose curve; as a rule, active = well fitted curve in the direction sought with a large enough effect; inconclusive = small, poorly fitted or top-dose-only effect, or another doubt; inactive = no such curve, though single readings can be large; an effect the other way counts as inactive or inconclusive.
# Legend:
# [1] = Viability qHTS for spleen associated tyrosine kinase inhibitor (SYKi) drug resistant MV4-11 cells (AID 1963824); note: potency is the fitted concentration of half-maximal effect; nearly all actives have a fitted effect of over 35% in size
# Outline: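 SYK-inhibitor-resistant MV4-11 AML cells were seeded at 500 per well onto compound and cultured 72 hours (37 °C, 5% CO2). CellTiter-Glo was then added, and after 10 min at room temperature, luminescence gave viability.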
# [2] = Cellular viability qHTS for adrenocortical cancer (ACC) cell line NCI-H295R (AID 1963990); note: nearly all actives have a fitted effect of over 60% in size; note: potency is the fitted concentration of half-maximal effect
# Outline: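 Readout: CellTiter-Glo luminescence, 20 min RT. Exposure: 48 h, 37C/5% CO2. Cells: NCI-H295R, ITS-DMEM serum-free. Range: up to 46 uM. Analysis: 4PL fit, IC50 plus efficacy.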
# [3] = Quantitative highthroughput screen to assess conditional lethalithy of NOMO1 cells grown in RPMI1640 with untreated serum (RPMI+s) (AID 1963876); note: nearly all actives have a fitted effect of over 35% in size
# Outline: (§1)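 Each medium arm—HPLM with 10% dialyzed FBS, or RPMI1640 with 5 mM glucose and 10% untreated or dialyzed FBS—was screened against an 11-point, 3-fold compound titration for 48 h at 37 °C, with CellTiter-Glo luminescence as endpoint.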
# [4] = Quantitative highthroughput screen to assess conditional lethalithy of NOMO1 cells grown in RPMI1640 with dialyzed fetal bovine serum (RPMI+ds) (AID 1963877); note: series mostly up to about 46 µM; nearly all actives have a fitted effect of over 30% in size
# Outline: as §1
# [5] = Quantitative highthroughput screen to assess conditional lethalithy of NOMO1 cells grown in Human Plasma-Like Medium with dialyzed fetal bovine serum (HPLM+ds) (AID 1963878); note: nearly all actives have a fitted effect of over 35% in size
# Outline: as §1
smiles,measurement,setting,value
CCN(CC)CCNc1ccc(CO)c2sc3ccccc3c(=O)c12,Potency,[1],3.76 µM (active)
same,Potency,[2],1.03 µM (active)
CCCOc1ccc(CCc2nc3cc(-c4c(C)noc4C)ccc3n2CCN2CCOCC2)cc1,Potency,[1],5.25 µM (active)
same,Potency,[2],22.4 µM (active)
C[C@H]1C[C@@H]2[C@@H]([C@@H](O)C[C@@]3(C)[C@H]2CC[C@]3(O)C(=O)CO)[C@@]2(C)C=CC(=O)C=C12,Potency,[3],inactive
same,Potency,[4],inactive
same,Potency,[5],inactive
CN(C)CCCOc1ccc(-c2ccc3ncc4c(c3c2)n(C2CCOCC2)c(=O)n4C)cn1,Potency,[1],2.04 µM (active)
same,Potency,[2],1.8 µM (active)
CCOCc1nc2c(N)nc3ccccc3c2n1CC(C)(C)O,Potency,[1],18.6 µM (active)
same,Potency,[2],inactive
O=C(/C=C/c1ccc2ccc(C(F)(F)F)cc2n1)c1ccncc1,Potency,[1],0.934 µM (active)
same,Potency,[2],4.47 µM (active)
O=C(N/N=C/c1ccc([N+](=O)[O-])o1)c1ccc(O)cc1,Potency,[1],16.8 µM (active)
same,Potency,[2],7.31 µM (active)
O=C(OCCOCCO)c1ccccc1Nc1cccc(C(F)(F)F)c1,Potency,[1],14.6 µM (active)
same,Potency,[2],25.9 µM (active)
Cc1cccc(CC(=O)N2CCc3c2ccc(-c2cn(C)c4ncnc(N)c24)c3F)n1,Potency,[1],2.06 µM (active)
same,Potency,[2],inactive
C#C[C@]1(OC(C)=O)CC[C@H]2[C@@H]3CCC4=C[C@@H](OC(C)=O)CC[C@@H]4[C@H]3CC[C@@]21C,Potency,[1],21.1 µM (active) and 14.6 µM (active)
same,Potency,[2],20.6 µM (active)
CC1(C)O[C@@H]2C[C@H]3[C@@H]4C[C@H](F)C5=CC(=O)C=C[C@]5(C)[C@H]4[C@@H](O)C[C@]3(C)[C@]2(C(=O)CO)O1,Potency,[1],18.6 µM (active)
same,Potency,[2],inactive
COc1cc(=C2C=c3ccccc3=N2)[nH]c1=Cc1[nH]c(C)cc1C,Potency,[3],inactive
OC[C@H]1O[C@@H](O[C@H]2[C@@H](O)[C@@](O)(CO)O[C@@H]2CO)[C@H](O)[C@@H](O)[C@@H]1O,Potency,[3],inactive
same,Potency,[4],inactive
CC1(C)O[C@@H]2C[C@@H]3[C@H]4C[C@@H](F)C5=CC(=O)C=C[C@]5(C)[C@@]4(F)[C@@H](O)C[C@]3(C)[C@]2(C(=O)CO)O1,Potency,[3],inactive
same,Potency,[4],inactive
same,Potency,[5],inactive
CC1(C)C(N(O)C(=O)Nc2ccc(Cl)cc2)N(c2ccc(Cl)cc2)C(=O)N1CC(=O)NN=CC=Cc1ccc([N+](=O)[O-])o1 (stereo not drawn),Potency,[3],inactive
CCC(=O)c1ccc2c(c1)N(CCCN(C)C)c1ccccc1S2,Potency,[1],21.1 µM (active)
same,Potency,[2],14.6 µM (active)
CC(=O)Nc1cc(Oc2ccc3c(nc(Nc4ccc(F)cc4F)n3C)c2C)ccn1,Potency,[1],1.66 µM (active)
same,Potency,[2],2.24 µM (active)
CN(C)CCOc1ccc(-c2nc(-c3ccc4c(c3)CCC4=NO)c(-c3ccncc3)[nH]2)cc1,Potency,[3],inactive
CC(C)CN(C[C@H](O)[C@H](Cc1ccccc1)NC(=O)O[C@H]1CCOC1)S(=O)(=O)c1ccc(N)cc1,Potency,[3],inactive
same,Potency,[4],inactive
same,Potency,[5],inactive
